Redox H2O2 prof = compounds producing H2O2 with reducing agent – biochemical, NIH compound library profiling, artefact control for MLSCN library redox annotation, primary screen. AID 878. DTT-dependent redox cycling H2O2, phenol red/HRP absorbance; 100% = 100 µM peroxide control, 0% = buffer. activation, % at 10 µM. 0.03% of 200,000 active;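 active means activation of at least 50% relative to the plate's high and low controls in the primary single-dose screen; inactive means activation below 50%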;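 further: compound incubated with DTT at 0.8 mM final as the reducing agent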
Hsp70 act = Hsp70 transcriptional activation, primary screen. AID 1203. 0.04% of 200,000 active. activation, % at 10 µM. HeLa Hsp70 promoter luciferase reporter, luminescence; scaled: vehicle 0, proteasome-inhibitor control 100%;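 active means activation above the mean across all tested compounds plus 3 SD, cutoff set per campaign, cut at about 5.5% in these data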;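 further: 100% = MG132 at 30 µM as the positive control and 0% = DMSO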
HSV augment = HSV replication enhancement. HSV replication augmentation in cells, fold increase. maximum fold increase. 0.005% of 220,000 active. AID 1956; in the data active means maximum fold increase above about 1.5; inconclusive means no clear call, values can overlap the other calls; tested in PC3 cells
Wee1 stabilizer = human Wee1 degradation inhibition, primary screen | P30291 | HeLa Luc-Wee1K328M stability, luciferase luminescence; 100% = proteasome inhibitor MG132 effect | reporter increase, % at 5 µM | AID 1321 | 1.2% of 220,000 active;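 active means activation above the mean of all tested compounds plus 3 SD, set per screening run, cut at about 8.8% in these data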;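 further: cells exposed to compound for 20 h before luminescence read; 0% = DMSO alone and 100% = MG132 at 30 µM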
p97 ATPase inh = inhibitors of human p97 ATPase; recombinant p97 ATPase, Kinase-Glo ATP luminescence, 3 h; inhibition, % at 8 µM; 0.42% of 220,000 active; AID 1481; in the data active means inhibition above about 15%;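 further: 0% = DMSO vehicle and 100% = wells lacking enzyme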
* = called active by the depositor; i = inactive; ? = inconclusive; . = not tested or not shown. Most compounds without a hit are left out; they make up all but 1.6% or so of the library.

SMILES	Redox H2O2 prof	Hsp70 act	HSV augment	Wee1 stabilizer	p97 ATPase inh
Cc1ccc(C)c(NS(=O)(=O)c2ccc(NC(=O)CSc3ccc(Cl)cc3)cc2)c1	-1	-1	i	-1	2
COc1ccc(C2C(C(=O)O)CC(=O)N2c2ccc(OC)cc2)cc1 (configuration not stated)	-1	0	i	0	3
O=C(CCn1c(=S)oc2ccccc21)NCCC1=CCCCC1	.	.	i	11*	0
CCOC(=O)NCc1ccc(S(=O)(=O)Nc2ccccc2C)cc1	0	0	i	-3	1
CC(=O)c1cccc(NC(=O)C(C)OC(=O)CNC(=O)c2ccc(C)s2)c1 (configuration not stated)	-1	0	i	9.2*	2
Brc1cc2c(cc1/C=N/Nc1nc(N3CCCCC3)nc(N3CCCCC3)n1)OCO2	2	0	i	14*	-3
CCN(CC)C(=O)CSc1nc2ccccc2c(=O)n1-c1cccc(OC)c1	0	0	i	-1	-1
CSc1nsc(SCc2ccc(F)cc2)n1	-3	0	i	6	2
COc1cc(/C=C(\C#N)C(=O)Nc2cccnc2)ccc1OC(C)C	0	0	.	11*	1
O=C(NC1CCCCC1)C(c1ccc(F)cc1)N(Cc1ccco1)C(=O)CN1C(=O)c2ccccc2S1(=O)=O (configuration not stated)	1	0	i	9.9*	9
O=C(N/N=C/c1cccc2nccnc12)c1ccncc1	.	.	i	9.8*	-3
CC(=O)OCC(=O)[C@@]12OC(C)(C)O[C@@H]1C[C@H]1[C@@H]3C[C@H](F)C4=CC(=O)C=C[C@]4(C)[C@@]3(F)[C@@H](O)C[C@@]12C	-1	0	i	11*	-6
COc1ccc(NC(=O)C2CCN(C(=O)c3ccccc3)CC2)c(OC)c1	-3	0	i	-1	0
Fc1ccccc1CSc1nc2ncccc2[nH]1	2	0	i	10*	4
N/C(=N\OC(=O)Cc1ccc(Cl)cc1)c1ccncc1	0	0	i	8.9*	-1
COc1cc(OC)c(C#N)c(S(=O)Cc2ccccc2)c1 (configuration not stated)	0	0	i	6	2
O=C(Nc1c(C(=O)O)oc2ccc(Br)cc12)c1ccccc1	-1	0	i	13*	6
Cc1ccc(S(=O)(=O)n2ccc(-c3ccc(OCc4c(F)cccc4Cl)cc3)n2)cc1	2	0	i	8.8*	-6
CC(=O)NC1CCC(C(=O)O)(c2ccccc2)C1 (configuration not stated)	0	0	i	9.3*	0
O=C1CC(c2ccccc2Br)c2cc3c(cc2N1)CCC3 (configuration not stated)	2	0	i	0	3
CC(C)(C)c1csc(N/N=C/c2cccnc2)n1	0	0	i	2	-1
Cc1nonc1NC(=O)CSc1nc2ccccc2[nH]1	-2	0	i	-3	0
CN1CCN(C(=S)Nc2cccc(Cl)c2)CC1	0	0	i	4	1
O=C(CCCSc1nc2ccccc2[nH]1)NC1CCCCC1	-1	0	i	9.4*	-2
O=C1CSC(=S)N1N=C1CCCCCC1	0	0	i	13*	-4
SMILES	Redox H2O2 prof	Hsp70 act	HSV augment	Wee1 stabilizer	p97 ATPase inh
CCCCCCN1C=CC(=C/C=C(\C#N)C(=O)OCC)C=C1	-8	-1	?	-1	-3
CN(C)c1ccc(C(=O)/C=C/c2ccco2)cc1	1	0	?	9.4*	0
COc1ccc(-c2cn3cccnc3n2)cc1NC(=O)c1cc(OC)c(OC)c(OC)c1	-1	0	i	9.7*	4
Cc1cc(C)n(CC(=O)N/N=C/c2ccco2)n1	1	0	i	9.2*	-2
CCN1C(=O)/C(=C\c2cccn2-c2ccc([N+](=O)[O-])cc2)N(CC)C1=S	0	0	i	9.5*	9
COc1ccc(/C=N/NC(=O)CCn2cnc(-c3ccccc3)c2-c2ccccc2)cc1OC	0	0	i	11*	-1
CCN(CC)S(=O)(=O)c1cc(NC(=O)CSc2nnc(-c3cccs3)o2)ccc1C	0	0	i	-1	1
Cc1ccc(C)c(NC(=O)CCC(=O)N/N=C/c2ccc3c(c2)OCO3)c1	0	1	i	10*	-1
O=C1c2ccccc2S(=O)(=O)c2cc(C(=O)N3CCN(c4c(Cl)cncc4Cl)CC3)ccc21	.	.	i	.	.
O=C(Nc1ccc(-c2nc3ccccc3o2)cc1)c1cccnc1	2	0	i	11*	2
Cc1ccc(NC(=O)c2ccccc2)s1	3	0	i	9.7*	-3
Cc1cccc(C(=O)Nc2nc(C)c(C(=O)Nc3ccc4c(c3)CCC4)s2)c1	-5	0	i	4	0
COCCCNC(=O)c1c(N)n(-c2ccc3c(c2)OCO3)c2nc3ccccc3nc12	0	0	i	-1	-3
COc1cc(/C=C2\SC(=S)N(c3cccnc3)C2=O)ccc1O	.	.	2.8*	-1	5
CCc1cccc2c(C(=O)CCl)c[nH]c12	0	0	i	-3	18*
CCN(CCC(=O)O)c1ccccc1	0	0	i	-1	2
CN(NS(=O)(=O)c1ccc(Cl)cc1)c1cnn(C)c(=O)c1Cl	.	.	i	9.9*	5
CCN1CCN(S(=O)(=O)c2ccc(S(=O)(=O)N(CC)Cc3ccccc3)cc2)CC1	-4	0	i	-1	0
O=c1c(-c2c(O)cc(O)c3c(=O)cc(-c4ccc(O)cc4)oc23)c(-c2ccc(O)cc2)oc2cc(O)cc(O)c12	.	.	i	.	.
CC(OC(=O)Cc1coc2ccc3ccccc3c12)C(=O)Nc1ncc(Cl)cc1Cl (configuration not stated)	0	0	i	-3	0
O=C(Nc1ccc(N2CCOCC2)nc1N1CCOCC1)c1cccc(C(F)(F)F)c1	.	.	i	2	2
NC(=O)N(CCC(=O)O)c1ccccc1	0	0	.	10*	8
O=C(Nc1ccc(OC(=O)c2ccncc2)cc1)c1ccncc1	2	-1	i	0	1
COc1ccc(NC(=O)c2nc(C)c(C3(C)CC(c4cccnc4)=NO3)s2)cc1 (configuration not stated)	.	.	i	.	.
COc1cc(-c2nc(N)n[nH]2)cc(OC)c1OC	0	-1	i	9.6*	-9
O=C(Nc1ccc(CN2CCS(=O)(=O)CC2)cc1)c1ccc(F)cc1	.	.	i	9.7*	11
COc1ccc(C(CNC(=O)Cc2ccccc2F)N2CCCCC2)cc1 (configuration not stated)	1	0	.	0	-3
Cc1ccc(-c2noc(COc3ccccc3C)n2)cc1	1	0	i	-2	-4

Assay outcomes as filed in PubChem.
